Experimental data published in PubChem BioAssay (Tox21).
Records with an inconclusive call do not appear. Calls of active or inactive are those of the source. Calls come from the whole dose curve; as a rule, active = well fitted cell-killing curve with a large enough effect in the repeat runs; inconclusive = weak or mixed curves; inactive = flat fitted curve, though single readings scatter.

Assay: qHTS RealTime-Glo MT Cell Viability Assay in HepG2 cells - 32 hour (AID 1224877); note: nearly all actives have a fitted effect of over 55% in size
Details: RealTime-Glo luminescence; series mostly up to 76.8 µM
Text: U.S. Tox21 Program National Center for Advancing Translational Sciences [NCATS] NIH Chemical Genomics Center [NCGC] U.S. Environmental Protection Agency [EPA] National Institutes of Environmental Health Sciences [NIEHS] National Toxicology Program [NTP] U.S. Food and Drug Administration [FDA] Tox21 Assay Overview: Measure of cell viability is critical in the cell-base assay. Analysis of cell viability is necessary for the characterization of cell responses to cytotoxic drugs and environmental stress. A RealTime-Glo MT Cell Viability Assay to monitor cell viability in real time of continues cell culture during 40 hours of compound treatment was used to screen Tox21 10K library compounds in HepG2 cells. The RealTime-Glo MT Cell Viability Assay is a nonlytic, homogeneous, bioluminescent method to measure cell viability in real time using a simple, plate-based method. The assay involves adding NanoLuc luciferase and a cell-permeant prosubstrate to cells in culture. Viable cells reduce the proprietary prosubstrate to generate a substrate for NanoLuc luciferase. This substrate diffuses from cells into the surrounding culture medium, where it is rapidly used by the NanoLuc Enzyme to produce a luminescent signal. The signal correlates with the number of viable cells, making the assay well suited for cytotoxicity studies.
Tox21 Assay Protocol Summary: The mixture of HepG2 cell suspension and reagents were dispensed at 600cells/6 ul/well in 1536-well tissue culture treated black solid bottom plates using a Multidrop dispenser. After the assay plates were incubated at a 37 C/5% CO2 incubator for 5 hours, 23 nL of compounds dissolved in DMSO, positive and negative controls was transferred to the assay plate by a pintool work station. The plates were incubated at 37 C for 40 hours. The luminescence intensity were measured at 0h, 8h, 16h, 24h, 32h and 40h time points using ViewLux plate reader during compound treatment.
% is set by controls: 0 for no effect and ±100 for the full control effect.

Question: For OC[C@@H](O)[C@H](O)[C@@H](O)[C@@H](O)CO, which outcome is on record?
Answer: inactive

Question: With CCC(=O)OCCC(C)CCC=C(C)C (stereo not given) as the compound, how does the outcome read?
Answer: inactive

Question: Which outcome does the source give for O=S(=O)(O)c1cc(O)ccc1O here?
Answer: inactive

Question: With CC(C)COC(=O)CCCCC(=O)OCC(C)C as the compound, how does the outcome read?
Answer: inactive

Question: With O=C(O)/C=C/c1ccccc1 as the compound, how does the outcome read?
Answer: inactive

Question: For CC(=O)c1ccc(OCC(=O)N2CCCCC2)cc1, which outcome is on record?
Answer: inactive

Question: Which outcome does the source give for COc1cc([N+](=O)[O-])ccc1N here?
Answer: inactive

Question: Which outcome does the source give for O=C1NC2NC(=O)NC2N1 (stereo not given) here?
Answer: inactive

Question: Which outcome does the source give for CC(Cl)COP(=O)(OCC(C)Cl)OCC(C)Cl (stereo not given) here?
Answer: inactive

Question: For Cc1ncc([N+](=O)[O-])n1CC(O)CCl (stereo not given), which outcome is on record?
Answer: inactive

Question: Which outcome does the source give for CNCc1ccccc1 here?
Answer: inactive

Question: Which outcome does the source give for CC1=CC[C@H](CC=O)C1(C)C here?
Answer: inactive

Question: Which outcome does the source give for CCCCCCCCCCC here?
Answer: inactive

Question: Which outcome does the source give for CCCCCN(CCCOC)C(=O)C(CCC(=O)O)NC(=O)c1ccc(Cl)c(Cl)c1 (stereo not given) here?
Answer: inactive

Question: With Cn1c(=O)c2c(ncn2CC2OCCO2)n(C)c1=O as the compound, how does the outcome read?
Answer: inactive

Question: With Nc1nc(=O)n([C@@H]2O[C@H](CO)[C@@H](O)[C@@H]2F)cc1I as the compound, how does the outcome read?
Answer: inactive

Question: Which outcome does the source give for CC(C)CCCC(C)CC=O (stereo not given) here?
Answer: inactive

Question: With CCOC(=O)CC(CC(=O)OCC)(OC(C)=O)C(=O)OCC as the compound, how does the outcome read?
Answer: inactive

Question: For Cc1ccc(C(=O)C(=O)O)cc1C, which outcome is on record?
Answer: inactive

Question: With CCCCCCCCC(=O)OCC as the compound, how does the outcome read?
Answer: inactive

Question: Which outcome does the source give for O=C(/C=C/c1ccccc1)NCCO here?
Answer: inactive

Question: For CN=C(NC#N)NCCSCc1csc(N=C(N)N)n1, which outcome is on record?
Answer: inactive

Question: With Cc1ccccc1C(=O)N1CC/C(=N\OS(=O)(=O)O)c2ccc(Cl)cc21 as the compound, how does the outcome read?
Answer: inactive

Question: For CCCCOC(=O)C(C)OC(=O)CCC (stereo not given), which outcome is on record?
Answer: inactive

Question: With CC(C)CCCCCCOC(=O)C1CCCCC1C(=O)OCCCCCCC(C)C (stereo not given) as the compound, how does the outcome read?
Answer: inactive

Question: For NC(Cc1c[nH]c2ccccc12)C(=O)O (stereo not given), which outcome is on record?
Answer: inactive

Question: Which outcome does the source give for C=C(C)C(=O)OCCCCCCOC(=O)C(=C)C here?
Answer: inactive

Question: With Cc1ccccc1OCC1CO1 (stereo not given) as the compound, how does the outcome read?
Answer: inactive

Question: For O=C1OC(=O)c2ccccc21, which outcome is on record?
Answer: inactive

Question: With C=CCOc1c(Br)cc(Br)cc1Br as the compound, how does the outcome read?
Answer: inactive

Question: Which outcome does the source give for CC(=O)Nc1ccc(C)cc1 here?
Answer: inactive

Question: Which activity change, negative = cytotoxic does the source give for CCCCCCCCCCCCCCCCI here?
Answer: 7.46% [at 15.8 µM] (inactive)

Question: Which outcome does the source give for CCCCCCCCCOCC1CO1 (stereo not given) here?
Answer: inactive

Question: For CC(C)COC(=O)/C=C/c1ccccc1, which outcome is on record?
Answer: inactive

Question: For C[C@H](CCC(=O)NCC(=O)O)[C@H]1CC[C@H]2[C@@H]3[C@H](O)C[C@@H]4C[C@H](O)CC[C@]4(C)[C@H]3C[C@H](O)[C@]12C, which outcome is on record?
Answer: inactive

Question: Which outcome does the source give for C/C=C(\C)C(=O)OCC/C=C\CC here?
Answer: inactive

Question: With SCCSCCS as the compound, how does the outcome read?
Answer: inactive

Question: For C=C(C)[C@@H]1CC[C@@H](C)C[C@@H]1O, which outcome is on record?
Answer: inactive

Question: For C[C@H](CCC(=O)O)[C@H]1CC[C@H]2[C@@H]3[C@H](O)C[C@@H]4C[C@H](O)CC[C@]4(C)[C@H]3C[C@H](O)[C@]12C, which outcome is on record?
Answer: inactive

Question: Which outcome does the source give for NCCc1ccn[nH]1 here?
Answer: inactive
